Only some compounds are listed: those with a hit (about 3.4% of all), similar ones and a draw of the others.
GPR151 activ: activators of human GPR151, primary screen, cell-based, PathHunter beta-arrestin, luminescence | PathHunter beta-arrestin GPR151 cells | activation, % at 11.2 µM | actives 1% (n = 650,000); in the data active = activation above about 4.9%;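 note: 0% = median of compound wells and 100% = cells with positive control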
Target sequence (Q8TDV0 whole entry, looked up): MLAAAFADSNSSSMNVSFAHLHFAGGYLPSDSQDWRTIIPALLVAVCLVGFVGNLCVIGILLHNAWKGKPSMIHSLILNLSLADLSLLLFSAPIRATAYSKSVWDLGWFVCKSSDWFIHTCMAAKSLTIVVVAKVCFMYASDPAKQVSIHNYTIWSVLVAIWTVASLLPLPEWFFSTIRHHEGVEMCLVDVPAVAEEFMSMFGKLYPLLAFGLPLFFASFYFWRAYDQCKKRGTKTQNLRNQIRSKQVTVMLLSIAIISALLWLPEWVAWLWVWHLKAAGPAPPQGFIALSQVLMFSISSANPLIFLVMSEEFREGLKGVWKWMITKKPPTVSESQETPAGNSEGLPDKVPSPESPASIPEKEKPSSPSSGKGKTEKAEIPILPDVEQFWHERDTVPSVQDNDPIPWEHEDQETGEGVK
FBW7 act: FBW7 E3 ligase activators, primary screen, biochemical, AlphaScreen, human | F-box/WD repeat-containing protein 7 (Homo sapiens), Q969H0 | AlphaScreen FBW7–phospho-cyclin E peptide binding, activator screen | normalized activity (activation), % at 26.1 µM | actives 0.13% (n = 650,000) | AID 1259310, 2017; in the data active = normalized activity above about 1.9%;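 note: purified mutant Fbw7 with reduced substrate affinity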
MITF inh: MITF inhibitors, primary screen, biochemical, AlphaScreen, human | Microphthalmia-associated transcription factor (Homo sapiens), O75030 | actives 0.91% (n = 650,000) | AlphaScreen MITF homodimerization, bead proximity signal | AID 1259374, 2018 | inhibition, % at 2.6 µM; in the data active = inhibition above about 50%;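 note: 0% = vehicle wells with protein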
TEAD-YAP inh: TEAD-YAP interaction inhibition, primary screen, TEAD-YAP interaction inhibitor project, luminescence, HEK-TIYL cells; inhibition, % at 9.12 µM; actives 1.4% (n = 640,000); TEAD-Gal4/YAP UAS-luciferase luminescence; AID 1259422, 2018; in the data active = inhibition above about 32%;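 note: 0% = median of test compound wells and 100% = reference inhibitor wells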
Active calls of the source: *; / = no result shown.

SMILES	GPR151 activ	FBW7 act	MITF inh	TEAD-YAP inh
COc1cccc(CC2(CO)CCCN(Cc3cc(OC)c(OC)c(OC)c3)C2)c1 (centres undefined)	-1	0	-2	1
O=C1NC(=O)N(c2ccc(F)cc2)C(=O)/C1=C/c1cccn1-c1cccc([N+](=O)[O-])c1	-1	0	-16	6
O=[N+]([O-])c1ccccc1C1CC(c2ccccc2)=NN1 (centres undefined)	1	0	-3	40*
CC(C)n1cnc2c(Nc3ccccc3)nc(-c3ccc(C(N)=O)cc3)nc21	-1	0	-1	44*
CCN1C(=O)C2(/C(=C(\O)c3ccc(C)c(F)c3)C(=O)C(=O)N2CCOC)c2ccccc21 (centres undefined)	0	0	9	1
c1ccc(-n2cnc3c(NCc4nc5ccccc5[nH]4)nc(Nc4ccncc4)nc32)cc1	-2	0	9	73*
Cc1ccc(OCC(=O)Nc2ccccc2F)c(Br)c1	-1	0	1	38*
O=S(=O)(N/N=C1\CC(c2ccccc2)Oc2ccccc21)c1ccccc1 (centres undefined)	2	2.7*	-13	16
CN1CCN(c2ccc(-c3cccc(C(=O)NCc4nc5ccccc5[nH]4)n3)cc2)CC1	2	0	13	49*
NNC(=O)c1cc(-c2ccc(O)cc2)nc2ccc(Br)cc12	1	0	3	4
CCCCCC(O)(CCCCC)C(=O)N(Nc1ccc(C)cc1)c1ccc(C)cc1	0	0	-10	5
COc1ccc(S(=O)(=O)N(CC(=O)NCCc2ccc(OC)c(OC)c2)c2ccc(C)cc2)cc1	-1	0	1	36*
CN(C)CCCN(C(=O)c1ccc(F)cc1)c1nc2ccc(F)cc2s1	1	0	-7	-13
COC(=O)c1ccccc1NC(=O)Nc1cnn(Cc2ccc(Cl)cc2Cl)c1	0	0	-5	-5
COc1cc(Br)cc(/C=C(\C#N)C(=O)NC2CCCCC2)c1O	1	0	26	10
Cc1ccc(C(=O)Nc2ncc(C)s2)c(C)c1	-4	0	6	80*
COc1ccc(Cl)cc1NC(=O)Cn1nnc(C(=O)NCc2cccs2)c1N	0	0	-7	45*
C(=Nc1ccc2c(c1)OCCO2)c1ccc(OC2CSC2)cc1	1	1	11	45*
COc1ccc(C2C(C(=O)Nc3ccc(OC)c(Cl)c3)c3ccccc3C(=O)N2C)cc1 (centres undefined)	-1	0	14	-16
COc1ccc(CN2CCN(C3CCN(Cc4ccccc4)CC3)CC2)cc1OC	0	0	21	0
CC(=O)N/C(=N\c1nc(C)cc(C)n1)Nc1cccc(C)c1	0	1	13	3
CC1(C)CC(NC(=S)Nc2ccccc2Cl)CC(C)(C)N1	0	0	1	-6
CCSc1nnc(COc2ccc(C(C)(C)C)cc2)o1	-1	1	14	-3
N#Cc1ccc(NN2C(=O)c3ccccc3C2=O)c([N+](=O)[O-])c1	1	0	0	9
Cc1nc(NC(=O)COc2ccc(Cl)cc2Cl)sc1C	-7	0	7	74*
SMILES	GPR151 activ	FBW7 act	MITF inh	TEAD-YAP inh
Cc1ccc(NC(=O)CC2SC(N)=NC2=O)cc1 (centres undefined)	1	0	6	-7
CC(=O)Nc1cccc(-c2cnc(NCCCc3ccccc3)c3nccn23)c1	-1	0	-2	93*
Oc1cccc(-c2nc3ccccc3s2)c1	-4	0	-5	92*
Cc1nc(NCCCO)c2c(-c3cccs3)csc2n1	1	0	4	32*
CCC(=O)NC(c1ccccc1Cl)c1ccc2cccnc2c1O (centres undefined)	0	-2	31	89*
Cc1ccccc1C(=O)Nc1ccc2nc(NC(=O)c3ccccc3C)sc2c1	1	0	7	55*
O=C(Cn1ncc2ccccc21)Nc1ccc(Br)cn1	0	0	5	38*
COc1cccc(NC(=O)C2C(C(=O)O)C3C=CC2C32CC2)c1 (centres undefined)	2	0	-4	-1
Nc1nonc1-c1nc2ccccc2n1CC(=O)Nc1ccccc1-c1ccccc1	2	0	7	-11
O=C(NC1CCCCC1)c1ccc([N+](=O)[O-])cc1Cl	1	1	-2	40*
O=C(N/N=C/c1ccc(O)cc1O)c1cccc(NC(=O)c2ccccc2F)c1	0	0	10	40*
CC(=O)Nc1ccc(C(=O)NCC(=O)OCc2ccc(C(=O)c3ccccc3)cc2)cc1	1	0	3	44*

From PubChem
